Laboratory results published in PubChem BioAssay (NCI).
About 83,000 compounds went through this panel and 20% of them were active in at least one assay; those are over-represented in the sample as a whole.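 Plates (96-well) were seeded with cells, treated with compound at one concentration, and incubated for 48 hours before percent growth was determined.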 Unmarked numbers belong to inactive results. Calls of active or inactive are those of the source. How the source made its calls: active means growth percent below 10; inactive means the rest.

Legend:
Assay in all cases: NCI-60 one-dose screen, 48 h (100 = growth as untreated, 0 = no growth, -100 = all killed)
Conditions in all cases: 10 µM unless noted
HT29 colon = system: HT29 colon
SNB-19 CNS = system: SNB-19 CNS
U251 CNS = system: U251 CNS
PC-3 prostate = system: PC-3 prostate
UACC-62 melanoma = system: UACC-62 melanoma
LOX IMVI melanoma = system: LOX IMVI melanoma
SK-MEL-2 melanoma = system: SK-MEL-2 melanoma
SN12C renal = system: SN12C renal
UO-31 renal = system: UO-31 renal
TK-10 renal = system: TK-10 renal
ACHN renal = system: ACHN renal
CAKI-1 renal = system: CAKI-1 renal
A498 renal = system: A498 renal
MOLT-4 leukemia = system: MOLT-4 leukemia
SK-MEL-5 melanoma = system: SK-MEL-5 melanoma
SK-MEL-28 melanoma = system: SK-MEL-28 melanoma
SR leukemia = system: SR leukemia
EKVX NSCLC = system: EKVX NSCLC
CCRF-CEM leukemia = system: CCRF-CEM leukemia
SNB-75 CNS = system: SNB-75 CNS

| Structure (SMILES) | growth (HT29 colon) | growth (SNB-19 CNS) | growth (U251 CNS) | growth (PC-3 prostate) | growth (UACC-62 melanoma) | growth (LOX IMVI melanoma) | growth (SK-MEL-2 melanoma) | growth (SN12C renal) | growth (UO-31 renal) | growth (TK-10 renal) | growth (ACHN renal) | growth (CAKI-1 renal) | growth (A498 renal) | growth (MOLT-4 leukemia) | growth (SK-MEL-5 melanoma) | growth (SK-MEL-28 melanoma) | growth (SR leukemia) | growth (EKVX NSCLC) | growth (CCRF-CEM leukemia) | growth (SNB-75 CNS) |
| --- | --- | --- | --- | --- | --- | --- | --- | --- | --- | --- | --- | --- | --- | --- | --- | --- | --- | --- | --- | --- |
| CC(C)(C)c1ccc(C(O)CCCN2CCC(C(O)(c3ccccc3)c3ccccc3)CC2)cc1 (stereo not drawn) | -92.7% (active) | 4.49% (active) | -85.4% (active) | -4.17% (active) | -98.1% (active) | -93.9% (active) | -76.1% (active) | 4.51% (active) | -80.9% (active) | -81.7% (active) | -88.2% (active) | 1.36% (active) | 50.3% | -13.2% (active) |  |  |  |  |  |  |
| COC1=CC(c2ccc[nH]2)=N/C1=C\c1[nH]c(C)c(C(=O)CCC(=O)Oc2ccc3c(c2)CCC2C3CC[C@]3(C)C(=O)CC[C@@H]23)c1C (stereo partly drawn) | 26.8% | 95.4% | 53% | 60.6% | 65% |  | 91.3% | 63.3% | 52.9% | 107% | 62.7% | 60.1% | 102% | 25.6% | 78% | 97.3% | 10.1% |  |  |  |
| COc1ccc(C2=NN(C(=O)c3cc(OC)c(OC)c(OC)c3)C(c3ccc(C#N)cc3)C2)cc1OC (stereo not drawn) | -8.4% (active) |  | 21.5% | 31.4% | 43.6% | 33.6% |  | 53.5% | 18.2% | 31.9% | 44.6% |  |  | 49.5% | 17.7% | 65.3% | 28.4% | 33.4% | 29.9% |  |
| COc1ccc(-c2c(N)noc2-c2cc(OC)c3c(c2)OCCO3)cc1 | 8.42% (active) | 46.2% | 25.5% | 26.8% | 32.7% | 19.6% | 49.9% | 30.8% | 41% | 77.8% | 22.3% | 45.4% | 2.33% (active) | 10.3% | -21.3% (active) |  | 11.6% | 37.1% | 13.4% |  |
| CN1C(=O)C(=Cc2cn(Cc3ccccc3)c3ccc(Br)cc23)C(=O)N(C)C1=O | 101% | 98.6% | 97.5% | 89.1% | 73.3% | 102% | 107% | 96.6% | 90.1% | 58.3% | 96.3% | 97.1% | -91.3% (active) | 87.6% |  | 113% |  | 108% | 101% |  |
| CCOC(=O)C1C(=O)OC2CCCCC21 (stereo not drawn) | 110% | 97.6% | 101% | 107% | 99.8% | 105% | 118% | 102% | 79.6% | 122% | 102% |  |  | 89% | 114% | 109% | 88% |  | 106% |  |
| Clc1nc(Cl)c2ncn(-c3ccccc3)c2n1 | 43.4% | 103% | 42.7% | 95.7% | 69% | 0.438% (active) |  | 82% | -77.3% (active) | 71.9% |  | -79.9% (active) |  | 44.2% | 78.6% | 91.1% | 39% | 73.3% | 80.3% |  |
| COC(=O)C[C@@H]1CC=CC(=O)/C1=C(O)/C=C/c1ccccc1 | -65.3% (active) | 2.77% (active) | -67.4% (active) | 3.43% (active) | -67.5% (active) | -93.3% (active) |  | -41.5% (active) | -80.8% (active) | -23.7% (active) | -83.3% (active) | -82.9% (active) |  | 3.09% (active) | -97.8% (active) | -35.5% (active) | 5.6% (active) | -30.8% (active) | 10.8% |  |
| CC(c1ccccn1)C(C)(O)C(C)c1ccccn1 (stereo not drawn) |  | 98.9% | 98.7% | 98.9% | 95.6% | 95.6% | 105% | 103% | 90.2% | 99.6% | 103% | 104% | 105% | 65.1% | 105% | 111% |  | 95.3% | 114% | 99.7% |
| Clc1ccc(-c2nc(-c3cccs3)no2)c(Cl)c1 |  | 104% | 90.1% | 83.2% | 89% | 103% | 123% | 101% | 70.9% | 71.4% | 99.8% | 82% | 111% |  | 83.9% | 104% |  | 72.6% | 86% | 63.5% |
| CCC(C)CC(CC)NCCN1CCN(C(CC)CC(C)CC)C1=S (stereo not drawn) | -24.6% (active) | 47.1% | 25.2% | 33.4% | 23.9% | -0.0423% (active) | 94.1% | 36.9% | 41.4% | 58.5% | 52.4% | 59.6% | 61.9% | 38.5% |  | 20.3% |  | 23% | 24.3% |  |
| COc1ccc(-c2nn(-c3cccc(Cl)c3)cc2C2CC(c3ccccc3)=NN2C(C)=O)cc1 (stereo not drawn) |  | 72.9% | 66.7% | 69% | 83.5% | 76.7% | -2.7% (active) | 69.7% | 58.9% | 62.8% | 15.1% | 53% | 56.9% | 93.9% | 77.2% | 69.9% | 75.6% | 67.6% | 83% | -3.45% (active) |
| Cc1ccc2c(c1)O/C(=C\c1ccc([N+](=O)[O-])o1)C2=O |  | 93.4% | 68.3% | -61.2% (active) | 51.5% | 4.66% (active) | 79.2% | 34.7% | -21.6% (active) | -32.7% (active) | 1.36% (active) |  | 122% | -1.6% (active) | 76.9% | 83.3% | 10.6% |  | -32.4% (active) | 84.3% |
| CCCCCCCC/C=C/CCCCCCCC1=NC(C)(C)CN1CCO | -42.1% (active) | 60.5% | -35.5% (active) | 22.8% | -64.4% (active) | -74.6% (active) | -44.4% (active) | 60.9% | -44.8% (active) | 59.5% | 24.4% | 59.5% | 89.2% | -44.4% (active) | 3.21% (active) | -68.4% (active) | -43.1% (active) | 58.5% |  |  |
| Cc1c(C(N)=O)sc2c1c(=O)n(Cc1ccccc1)c1nnc(S(=O)(=O)CC(=O)Nc3ccc(Cl)cc3)n21 | 21.9% | 64.9% | 35.2% | 35% | 67.4% | 44.1% | 33.1% | 56% | 87% | 18% |  | 68.2% | 22.6% |  |  |  |  | 43.6% |  |  |
